Screening data (PubChem BioAssay)
TGFb inhibitor: qHTS for Inhibitors of TGF-b | AID 588855, 2011 | Potency, µM (highest dose often 46.1 µM), for inactives: at the top dose activity, negative = inhibition, most hits filed as inhibitors | 410,000 compounds, 1.2% hits | HepG2 CAGA-GFP TGF-b/SMAD3 reporter, GFP fluorescence, 18 h; TGF-beta stimulated, 500 pg/mL final; also: potency is read from the fitted curve at half-maximal effect; % is scaled to controls: 0 for no effect and ±100 for the full control effect; nearly all actives have a fitted effect of over 65% in size
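Inhibition was scored as loss of TGF-beta-induced (500 pg/mL final, 18 hours, 37 degrees C) GFP in HEPG2 cells carrying a CAGA-GFP reporter, in DMEM with 1% FBS. Well GFP was summed per cell; Activity was normalised to unstimulated and stimulated DMSO wells, then concentration-response fitting.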
ATXN2 expr inh: Primary qHTS for Inhibitors of ATXN expression; HEK-293 ATXN2-luciferase reporter, luminescence, 24 h; Potency, µM (titrated, usually from 57 µM), for inactives: at the top dose activity change, negative = inhibition, actives largely listed as inhibitors; 360,000 compounds, 0.72% hits; also: potency is read from the fitted curve at half-maximal effect; % is scaled to controls: 0 for no effect and ±100 for the full control effect; nearly all actives have a fitted effect of over 55% in size
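ATXN2-luciferase reporter cells (luciferase flanked by upstream and downstream ATXN2 gene portions) were treated 24 h at 37 °C with compounds at up to 57 uM. SteadyGlo luminescence gave expression; GF-AFC fluorescence gave viability.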
ATXN viability: Viability Counterscreen for Primary qHTS for Inhibitors of ATXN expression | 400,000 compounds, 0.49% hits | Potency, µM (highest dose often 56.7 µM), actives largely listed as cytotoxic | S2 cells (HEK-293 line with an ATXN2-luciferase reporter) viability, CellTiter-Fluor protease fluorescence, 24 h | AID 651635, 2014; also: potency is read from the fitted curve at half-maximal effect; nearly all actives have a fitted effect of over 40% in size
HepG2 viability: qHTS for Inhibitors of TGF-b: Cytotox Counterscreen; HepG2 CAGA-GFP viability, ATP luminescence, 18 h; Potency, µM (titrated, usually from 46.1 µM), inactives show at the highest dose activity change, negative = cytotoxicity, hits mostly cytotoxic; 410,000 compounds, 0.76% hits; also: potency is read from the fitted curve at half-maximal effect
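CellTiter-Glo luminescence gave cytotoxicity after 18 hours at 37 degrees C. The cells were HepG2 CAGA-GFP in 1% FBS DMEM, stimulated with 500 pg/mL TGF-beta after compound addition. %Activity was normalised to no-cell wells (complete cell-killing) and DMSO (no toxicity), and curves were fitted and classified.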
uPA generation: qHTS for Inhibitors of Cell Surface uPA Generation. Potency, µM (series often up to 38.3 µM), for the others: at the top dose activity change, negative = inhibition, most hits filed as inhibitors. cell surface uPA generation assay, qHTS. 330,000 compounds, 0.31% hits; active = well fitted inhibition curve with a large enough effect; inconclusive = small, poorly fitted or top-dose-only effect; inactive = no such curve, though single readings can be large or run the other way; tested in mouse RAW 264.7 cells; also: potency is read from the fitted curve at half-maximal effect; % is scaled to controls: 0 for no effect and ±100 for the full control effect; nearly all actives have a fitted effect of over 55% in size
Giardia kill: Small Molecules that selectively kill Giardia lamblia: qHTS; Giardia lamblia trophozoite viability; 340,000 compounds, 0.15% hits; activity change, % at 7.66 µM, hits read low; AID 540267, 2011; in the data active = activity change below about -80%; inconclusive = between about -30% and that limit;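 also: parasites exposed to compound for two days anaerobically before the ATP read; % is scaled to controls: 0 for no effect and ±100 for the full control effect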
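Anaerobic 48 hrs incubation at 37 deg C of 100 trophozoites/well with test compounds; ATPLite 1-Step luminescence, 15-30 min RT, reports cellular ATP as viability.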
Numbers without * were called inactive; i = inactive; ? = inconclusive; nt = no result shown; [ ] = another dose, or the depositor's remark. Rows were chosen to be rich in hits. Some 2.6% of all compounds tested hit in one or more screens of this group. Unless noted, calls follow the shape of the dose curve; as a rule, active = well fitted curve in the direction sought with a large enough effect; inconclusive = small, poorly fitted or top-dose-only effect, or another doubt; inactive = no such curve, though single readings can be large; an effect the other way counts as inactive or inconclusive.

SMILES | TGFb inhibitor | ATXN2 expr inh | ATXN viability | HepG2 viability | uPA generation | Giardia kill
C=CCN1c2ccc(Br)cc2C(=O)CS1(=O)=O | ? | 1.6% | i | -11.5% | -10.3% | -15.2
Cc1ccc(NC(=O)c2ccc([N+](=O)[O-])o2)cc1S(=O)(=O)N1CCOCC1 | 14.1µM* | ? | i | -55.0% | -17.0% | -90.8*
COc1cc(/C=C2\NC(=S)N(C)C2=O)ccc1O | 24.7% | -0.1% | ? | -1.5% | -4.3% | 20.2
O=C(NNc1nc2ccc(Cl)cc2s1)c1cc(-c2cccs2)nc2ccccc12 | 8.91µM* | 31.6µM* | ? | -60.8% | ? | 5.2
CN(C)CCCNS(=O)(=O)c1ccc(NC2CCCCCC2)c([N+](=O)[O-])c1 | 22.4µM* | -35.5% | i | -171.3% | -12.3% | -7.9
S=C(NC1CCCCC1)N1CCN(C2CCCCC2)CC1 | ? | -8.3% | i | 17.8µM* | -2.2% | -7.7
CC(C)Cn1c(C(C)C)nc([N+](=O)[O-])c1S(=O)(=O)c1ccc(F)cc1 | ? | -25.4% | ? | -43.7% | nt | 6.5
CCC(=O)Nc1ccc2oc(-c3cccc(C)c3)nc2c1 | 0.0% | 34.2% | i | 20µM* | -10.0% | ?
CC(=O)C1CCC2C3CC(C)=C4CC(O)CCC4(C)C3CCC12C (stereo not drawn) | -0.7% | -10.2% | i | -10.3% | -5.0% | -6.7
CCCC(C)NC(=S)NC(=O)c1cc(S(=O)(=O)N2CCOCC2)ccc1C (stereo not drawn) | -34.4% | 0.8% | i | -2.6% | 0.3% | 3.3
Cc1nc(C)c(C(=O)N2CCCC(C(=O)c3ccc4ccccc4c3)C2)s1 (stereo not drawn) | -22.3% | 0.0% | nt | -17.5% | -4.6% | -1.5
COC(=O)c1ccccc1Nc1ccnc(Cl)n1 | 0.0% | 3.8% | i | 20µM* | -0.8% | -9.7
O=C(NCC1CCCO1)c1ccc([N+](=O)[O-])o1 (stereo not drawn) | 12.6µM* | 0.0% | ? | -29.9% | -2.0% | ?
NC(=O)c1sc(=S)n(-c2ccc(Br)cc2)c1N | 11.2µM* | -13.7% | i | -24.9% | -10.0% | 0.7
CCn1c(=O)c2cc(C(=O)NCCCN(C)Cc3ccccc3)sc2c2ccccc21 | ? | ? | 31.6µM* | -104.6% | nt | nt
Cc1ccc(C(=O)Nc2onc3c2CCCC3)cc1 | -17.8% | 7.94µM* | ? | -32.0% | nt | nt
COc1ccc(C(=O)N2CCOc3ccc(CN4CCN(c5ccccn5)CC4)cc3C2)o1 | nt | nt | i | nt | nt | nt
COc1cccc(NC(=O)c2nc(SC)ncc2Cl)c1 | -1.4% | -17.4% | i | -10.9% | -2.9% | -4.5
CCOc1ccc(-c2nc(N)ncc2Oc2ccccc2Br)c(O)c1 | ? | -6.6% | i | 11.2µM* | 14.1% | -15.0
O=C(NCC(c1ccco1)N1CCc2ccccc21)c1ccccc1F (stereo not drawn) | -0.9% | 3.9% | i | 10.2% | -2.4% | -17.1
CC(C)(C)c1ccc(-n2ncc3c2CCCC3NC(=O)CN2CCCC2=O)cc1 (stereo not drawn) | -41.9% | -11.9% | i | 12.6µM* | -6.6% | 20.8
CCN(CC)CCC(=O)N1C/C(=C/c2ccccc2)C(=O)/C(=C\c2ccccc2)C1 | 2.82µM* | 23.8µM* | 13.4µM* | -104.1% | -11.5% | -13.9
CCS(=O)(=O)c1ncc(Cl)c(C(=O)N(Cc2ccccc2)c2ccc(OC)cc2)n1 | 3.16µM* | nt | nt | 3.16µM* | nt | nt
CC1(C)S[C@@H]2[C@H](NC(=O)[C@H](N)c3ccccc3)C(=O)N2[C@H]1C(=O)OCOC(=O)[C@@H]1N2C(=O)C[C@H]2S(=O)(=O)C1(C)C | nt | nt | i | nt | nt | nt
OCC1OC(n2nc3ccccc3n2)C(O)C(O)C1O (stereo not drawn) | 7.7% | 3.7% | i | -1.6% | 9.1% | -11.2
SMILES | TGFb inhibitor | ATXN2 expr inh | ATXN viability | HepG2 viability | uPA generation | Giardia kill
COc1ccccc1CNC(=O)c1ccc(-c2ccccc2Cl)o1 | 15.8µM* | -0.4% | i | -39.7% | -18.2% | -19.8
O=C(c1ccccc1)C(I)(I)N1CCOCC1 | 11.0% | nt | nt | -6.1% | nt | nt
CCOC(=O)c1ccccc1NC(=O)CCc1nc(-c2ccc(C)cc2)no1 | 3.3% | nt | nt | 0.2% | nt | nt
COc1cc(F)ccc1-c1csc(C(O)(c2ccccc2)C(F)(F)F)n1 (stereo not drawn) | ? | ? | ? | 22.4µM* | nt | nt
Cc1nc(C)c(-c2csc(Nc3ccccn3)n2)s1 | ? | 31.9% | ? | -38.6% | -4.7% | -0.2
CCn1c2ccccc2c2nnc(SCCCn3c(=O)[nH]c4ccccc43)nc21 | -1.6% | ? | 20µM* | 2.6% | -1.7% | 11.9
CCOc1cccc2cc(-c3nc(-c4ccc(Cl)cc4)c(C)s3)c(=O)oc12 | -12.5% | 3.4% | i | -27.2% | nt | nt
Cc1ncoc1C(=O)Nc1ncc([N+](=O)[O-])s1 | 6.1% | -41.2% | ? | -33.3% | -4.1% | -86.9*
COc1ccc(-c2nc(CSCC(=O)N3CCN(c4ccccc4F)CC3)c(C)o2)cc1 | 6.31µM* | ? | nt | -34.9% | nt | nt
Cc1nc2cc(NC(=O)[C@@H]3C[C@@H](Sc4ccccn4)CN3C3CCCCCC3)ccc2s1 | nt | nt | i | nt | nt | nt
CCOC(=O)c1c(C)n(C)c2ccc(OCC(O)CN3CCC(C)CC3)cc12 (stereo not drawn) | -1.1% | -22.6% | i | -12.9% | ? | -1.7
COc1ccc(N(Cc2ccccc2)C(=O)c2nc(SC)ncc2Cl)cc1 | 12.6µM* | ? | i | -29.5% | nt | nt
Oc1ccc(Br)cc1C1C=C(c2ccc3c(c2)OCO3)NC(c2cccc(F)c2)N1 (stereo not drawn) | ? | nt | nt | -103.4% | nt | -18.3
CC(=O)c1ccc(-c2ccc3c4c(ccc3c2)OC(CNC(=O)C(C)N2CCOCC2)C4)s1 (stereo not drawn) | nt | nt | i | nt | nt | nt
COc1cccc(-c2sc3cc(OC)c(OC)cc3c2-c2ccc(OCCN3CCCCC3)cc2)c1 | ? | -20.6% | 39.8µM* | 12.6µM* | ? | -5.3
